Compounds with a hit are over-represented: about 2.5% of the library has one in this group of screens.
MEKK2 WT-MEK5: raises or lowers MEK5 binding to wildtype human MEKK2 PB1 domain. Q9Y2U5. bead flow cytometry, Alexa488-MEK5 binding to MEKK2 WT; actives lie on both sides. binding response (% of control), % at 10 µM. 290,000 tested, 1.1% active; in the data active = binding response below about 67% or above about 130%
MEKK2 mut-MEK5: signal of MEK5 binding to mutant human MEKK2 PB1 domain; bead flow cytometry, Alexa488-MEK5 binding to MEKK2 mutant; 290,000 tested, 0.35% active; percent response, % at 10 µM; in the data active = percent response above about 24%, passing the limit was not always enough
MEKK3 PB1 HTS: modulators (inhibitors or enhancers) of MEK5 binding to human MEKK3 PB1 domain; 290,000 tested, 1.4% active; binding response (% of control), % at 10 µM; bead-based flow cytometry, Alexa488-MEK5 binding to MEKK3; actives lie on both sides; 0 = blocked by unlabeled MEK5, 100 = vehicle; Q99759;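 active = binding response more than 3 SD above or below the average of its plate-row segment, actives on both sides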;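 note: Alexa488 bead fluorescence after subtracting the streptavidin-only scavenger bead signal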
GRK2 aptamer HTS: inhibitors of human GRK2 displacing RNA aptamer. bead flow cytometry, FAM-aptamer displacement from GRK2. P25098. AID 488847. inhibition of aptamer binding, % at 10 µM. 330,000 tested, 0.59% active;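 active = inhibition of aptamer binding above 40%, roughly 3 SD of noise, on plates passing a quality check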;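 note: median bead fluorescence of bound FAM aptamer so fluorescent compounds give negative values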
Target sequence (P25098 whole entry, looked up): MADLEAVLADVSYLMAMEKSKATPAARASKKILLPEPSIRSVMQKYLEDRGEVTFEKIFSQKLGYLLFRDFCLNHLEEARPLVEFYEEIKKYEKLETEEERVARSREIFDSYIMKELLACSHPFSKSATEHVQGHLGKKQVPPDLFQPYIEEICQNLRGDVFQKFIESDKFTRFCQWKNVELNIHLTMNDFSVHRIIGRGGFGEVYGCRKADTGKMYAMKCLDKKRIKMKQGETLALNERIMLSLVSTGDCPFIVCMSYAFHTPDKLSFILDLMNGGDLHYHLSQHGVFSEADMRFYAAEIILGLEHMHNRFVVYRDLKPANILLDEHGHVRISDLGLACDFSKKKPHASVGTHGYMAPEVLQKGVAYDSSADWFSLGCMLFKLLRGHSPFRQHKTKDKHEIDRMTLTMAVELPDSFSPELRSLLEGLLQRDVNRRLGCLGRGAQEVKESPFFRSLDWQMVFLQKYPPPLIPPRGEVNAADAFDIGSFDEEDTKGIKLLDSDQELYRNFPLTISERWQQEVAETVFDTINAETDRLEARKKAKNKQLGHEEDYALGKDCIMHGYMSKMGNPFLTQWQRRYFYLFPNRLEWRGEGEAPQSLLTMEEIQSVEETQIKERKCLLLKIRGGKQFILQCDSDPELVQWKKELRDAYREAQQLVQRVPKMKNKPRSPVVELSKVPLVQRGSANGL
MEKK2wt confirm: raises or lowers MEK5 binding to wildtype human MEKK2, retest; shares compounds with MEKK3 PB1 HTS; bead flow cytometry, Alexa488-MEK5 binding to MEKK2 WT; actives lie on both sides; binding response (% of control), % at 10 µM; 5,900 tested, 2.4% active; AID 1892; in the data active = binding response below about 16% or above about 210%; inactive = in between
MEKK2mut-MEK5: signal of MEK5 binding to mutant human MEKK2, retest; 5,900 tested, 2% active; bead flow cytometry, Alexa488-MEK5 binding to MEKK2 mutant; shares compounds with MEKK3 PB1 HTS; percent response, % at 10 µM; in the data active = percent response mostly above about 71%, no sharp cut-off; inactive = mostly below about 38%;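 note: higher means compound restores mutant binding toward wildtype level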
MEKK3-MEK5 inh: confirmation of inhibitors of MEK5 binding to human MEKK3. 5,900 tested, 1.8% active. binding response (% of control), % at 10 µM. bead flow cytometry, Alexa488-MEK5 binding to MEKK3; hits give low values. AID 1894. shares compounds with MEKK3 PB1 HTS;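 active = binding response below 72% of control, or above a set upper limit, though filed actives all read lower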;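 note: 100% = DMSO only wells and 0% = binding blocked by excess unlabeled MEK5; lower values mean stronger disruption of MEK5 binding to MEKK3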
Numbers without * were called inactive; . = no result given; [ ] = another dose, or the depositor's remark.

SMILES	MEKK2 WT-MEK5	MEKK2 mut-MEK5	MEKK3 PB1 HTS	GRK2 aptamer HTS	MEKK2wt confirm	MEKK2mut-MEK5	MEKK3-MEK5 inh
COc1cc2ccccc2cc1C(=O)N1CCN(c2ccccc2O)CC1	.	.	.	0	.	.	.
CCOc1ccccc1N(CC(=O)OC)S(=O)(=O)c1ccccc1	121	6	126*	2	103	1	99
COC(=O)Cn1cnc2c(oc3ccccc32)c1=O	98	-5	97	2	.	.	.
CCN(CC)c1ccc(/C=N/NC(=O)C(O)(c2ccccc2)c2ccccc2)o1	95	0	75*[inhibitor]	1	100	0	103
O=C(CNC(=O)c1ccc(Cl)cc1)NCc1ccccn1	.	.	.	0	.	.	.
CN(C)c1ccsc1C(=O)NNS(=O)(=O)c1ccc(Cl)cc1	.	.	.	4	.	.	.
CCN1c2ccccc2NC2C1C(C(C)=O)C(=O)N2c1ccc(Cl)cc1 (stereo not drawn)	59*	73*	93	0	101	-2	102
O=C(Cc1ccccc1)NC(=S)Nc1ccc(OC(F)F)cc1	100	3	100	1	.	.	.
CC(C)n1cnc2cc(NCc3ccccc3O)ccc21	95	-3	99	2	.	.	.
CC12CC(c3ccccc3O1)C(C(=O)NCc1ccccc1)C(=O)N2 (stereo not drawn)	87	-6	81*[inhibitor]	3	82	-10	87
Cc1ccccc1OCc1nnc(SCC(=O)N2CCc3ccccc32)n1C	2.0*[inhibitor]	-3	2.0*[inhibitor]	0	100	-1	102
CCCC[C@@H]1C=C(C(=O)O)[C@H](c2ccc(Cl)c(Cl)c2)N1S(=O)(=O)c1ccc(C)cc1	.	.	.	1	.	.	.
COc1ccc(NC(=O)c2nc[nH]c2C(=O)N[C@@H](C)C(=O)OC(C)(C)C)cc1	101	-7	82*[inhibitor]	0	88	-9	89
O=C(CCOc1ccccc1)Nc1ccc([N+](=O)[O-])cc1	93	-2	91	0	.	.	.
CN(C)C(=O)c1nc2ccc(Cl)cn2c1CNCc1ccccc1OC(F)(F)F	98	-1	98	0	.	.	.
CC(=O)c1ccc(Nc2ccc(-c3ccccc3C)nn2)cc1	79	45	76	0	.	.	.
O=C(CCC1CCCN(C(=O)c2ccc3c(c2)OCCO3)C1)NCc1ccccc1F (stereo not drawn)	101	8	104	0	.	.	.
CC(=O)Nc1ccc(Oc2ccc(S(=O)(=O)N3CCCC3)cn2)cc1	.	.	.	0	.	.	.
CCCCNCC(=O)Nc1ccc(NC(=O)CNCCCC)cc1	144*	27*	113	0	124	12	100
O=C(O)c1cccc(NC(=O)c2cccc(S(=O)(=O)Nc3cccc([N+](=O)[O-])c3)c2)c1	102	0	103	0	.	.	.
Cc1ccc(C(=O)N/C(=C\c2cccs2)C(=O)NCCc2c[nH]c3ccccc23)cc1	104	0	129*	3	97	-3	103
COc1ccc(CNC(=O)C2CC(c3cccc(OC)c3)=NO2)cc1 (stereo not drawn)	89	-4	82*[inhibitor]	5	103	0	102
COc1ccc(C2c3ccc4ccccc4c3Oc3ncn(Cc4ccco4)c(=N)c32)cc1OC (stereo not drawn)	161*	34	103	0	147	33	109
Cc1ccc(CN2CCN(CCC(C)C)C(CCO)C2)s1 (stereo not drawn)	95	4	97	3	.	.	.
CN(CCn1ccnc1)Cc1cn(Cc2ccccc2)nc1-c1ccc2c(c1)OCO2	100	-2	93	0	.	.	.
SMILES	MEKK2 WT-MEK5	MEKK2 mut-MEK5	MEKK3 PB1 HTS	GRK2 aptamer HTS	MEKK2wt confirm	MEKK2mut-MEK5	MEKK3-MEK5 inh
COc1ccccc1N1CC(C(=O)Nc2ccccc2N2CCCC2)CC1=O (stereo not drawn)	.	.	.	0	.	.	.
COc1ccc(/C=C/C(=O)c2ccc3c(c2)OCCO3)cc1[N+](=O)[O-]	120	6	132*	3	97	-3	97
COc1ccc(C(CC(=O)N2CCCC2)c2c(OC)cc(OC)c3c(-c4ccccc4)cc(=O)oc23)cc1 (stereo not drawn)	83	-6	88	12	.	.	.
CCOC(=O)c1ccc(-c2ccc(/C=N/NC(=O)CN(c3ccccc3Cl)S(C)(=O)=O)o2)cc1	110	2	141*	2	98	-6	102
Cc1ccc2nc(N(CCN(C)C)C(=O)c3ccc4ccccc4c3)sc2c1	130	14	105	0	.	.	.
Cc1ccc(C)c(/C=C(\C(=O)O)c2ccc(S(=O)(=O)N3CCCCC3)s2)c1	98	-2	97	0	.	.	.
Cn1cccc1C(=O)NC(=O)CSc1nnc(C2CC2)n1-c1ccccc1	122	8	127*	6	93	-4	95
CN1CCc2nc(NC(=O)COc3ccc(C#N)cc3)sc2C1	99	-7	104	0	.	.	.
CCC(=O)Nc1ccc(-c2nnc(SCC(=O)N3CCCCC3)n2C)cc1	1.0*[inhibitor]	-15	2.0*[inhibitor]	5	103	1	108
COc1ccccc1OCC(=O)NCCSCc1ccc(Cl)cc1	108	0	132*	0	97	-7	100
CCN1CCN(c2ccc(NC(=O)CCc3c(C)nc4c(-c5ccccc5)c(C)nn4c3C)cc2)CC1	138*	23	107	0	113	13	94
COc1ccc(C(=O)Nc2ccnn2C2CCN(C(=O)c3cccnc3)CC2)cc1	108	12	106	0	.	.	.
CCOC(=O)c1nc(C)nc(Sc2n[nH]c(-c3ccc(C(C)(C)C)cc3)n2)c1C	98	3	99	0	.	.	.
O=C(c1ccc(S(=O)(=O)N2CCCC2)cc1)N1CCCc2ccccc21	119	27*	117	0	100	-1	105
Cc1cc(C)cc(NC(=O)CN2CCC(NC(=O)c3ccccc3F)CC2)c1	135*	8	104	0	117	6	101
COc1ccc(OCc2cc(C(=O)NC(C)Cc3cnccn3)no2)c(Cl)c1 (stereo not drawn)	97	-6	95	4	.	.	.
COc1cc(CNC2CCCC2)cc(Cl)c1OCc1ccccc1Cl	207*	46	109	0	141	23	109
Cc1nn2c(C(F)(F)F)c3c(nc2c1-c1ccccc1)CCC3	.	-35	1.0*[inhibitor]	0	103	5	104
CSc1ccc(NC(=O)NCCN2CCc3ccccc3C2)cc1	86	-20	49*[inhibitor]	0	132	17	107

Compound activity: PubChem, NMMLSC
